DRD3 agonist = qHTS of D3 Dopamine Receptor Agonist: qHTS; D3R DiscoveRx beta-arrestin cells, luminescence, 90 min; max activation, %; 410,000 tested, 0.58% active; AID 652048, 2013; in the data active = max activation above about 30%; also: 0% is about no effect
Target sequence (P35462 whole entry, looked up): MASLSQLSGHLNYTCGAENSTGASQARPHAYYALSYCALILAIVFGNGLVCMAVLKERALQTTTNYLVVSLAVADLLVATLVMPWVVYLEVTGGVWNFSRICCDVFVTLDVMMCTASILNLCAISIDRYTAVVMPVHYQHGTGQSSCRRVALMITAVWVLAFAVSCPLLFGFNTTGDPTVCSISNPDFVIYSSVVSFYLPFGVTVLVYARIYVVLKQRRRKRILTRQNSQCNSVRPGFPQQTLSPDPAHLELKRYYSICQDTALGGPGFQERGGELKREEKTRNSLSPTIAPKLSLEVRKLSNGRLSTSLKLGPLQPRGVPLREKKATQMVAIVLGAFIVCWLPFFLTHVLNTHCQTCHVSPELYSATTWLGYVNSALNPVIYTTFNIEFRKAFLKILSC
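Cells at 1500/well, incubated overnight, then treated with pinned compounds (dopamine as control) for 90 min at 37 degrees C. DiscoveRx reagent added for 30 - 60 minutes at room temperature; luminescence read.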
D1 PAM = Potentiators of Human D1 Dopamine Receptor: qHTS; HEK293 TREx D1 cells, calcium flux, dopamine EC20 potentiation; potentiation, % at 10 µM; 360,000 tested, 0.036% active; AID 504651, 2011; in the data active = potentiation above about 30%; also: 0% is about no effect
D1 agonist = Allosteric Agonists of the Human D1 Dopamine Receptor: qHTS. 360,000 tested, 1% active. HEK293 T-REx D1 cells, calcium flux, agonist mode. activation, % at 2 µM. D(1A) dopamine receptor (Homo sapiens), P21728; in the data active = activation above about 30%; also: 0% is about no effect
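Tetracycline-induced HEK293 TREx D1 cells, force-coupled to calcium signalling, were dye-loaded with a no-wash calcium kit. Compound was pin-added after a 10 s baseline. Fluorescence was read kinetically at 1 cycle/s for 180 s, with calcium rises flagged as agonism.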
DRD3 antagonist = qHTS of D3 Dopamine Receptor Antagonist: qHTS. D3R cells, DiscoveRx beta-arrestin luminescence, antagonist mode; active compounds read low. AID 652054, 2013. 360,000 tested, 2.5% active. max response, negative = inhibition, %. D(3) dopamine receptor (Homo sapiens), P35462; in the data active = max response below about -50%; also: % is scaled to controls: 0 for no effect and ±100 for the full control effect
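Cells plated overnight at 1500 cells/well, then exposed to library compounds with dopamine controls for 90 minutes at 37 degrees C. DiscoveRx reagent added for 30–60 minutes at room temperature; luminescence read, quantitative HTS format.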
D1 antagonist = Antagonist of Human D 1 Dopamine Receptor: qHTS; D(1A) dopamine receptor (Homo sapiens), P21728; HEK293 TREx D1 cells, calcium flux, dopamine EC80; active compounds read low; activity change, negative = inhibition, % at 10 µM; 360,000 tested, 3.2% active; AID 504652, 2011; in the data active = activity change below about -30%; also: % is scaled to controls: 0 for no effect and ±100 for the full control effect
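Cells carrying a force-coupled, tetracycline-inducible human D1 receptor report calcium flux. Each well gets a 10 s baseline, compound with 180 s monitoring, then an EC80 dopamine stimulus with a second 180 s kinetic read.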
Active calls of the source: *. Most compounds without a hit are left out; they make up all but 6% or so of the library.

How did COc1ccc(NC(=O)N2CCc3c([nH]c4ccc(OC)cc34)C2c2ccc(OC)cc2)cc1 (configuration not stated) do in these assays?
DRD3 agonist: -18; D1 PAM: 0; D1 agonist: 5; D1 antagonist: -2

How did O=C(N/N=C1/CCSC1)c1cc(Br)ccc1O do in these assays?
DRD3 agonist: 2; D1 PAM: -9; D1 agonist: 14; DRD3 antagonist: 5; D1 antagonist: -40*

Results for O=C(NCc1ccccc1)c1ccc(S(=O)(=O)N2CCCc3ccccc32)cc1 ?
DRD3 agonist: -5; D1 PAM: -10; D1 agonist: 5; DRD3 antagonist: inconclusive; D1 antagonist: 11

What do the screens show for `c1csc(-c2ccc3ccccc3n2)c1`?
DRD3 agonist: 11; D1 PAM: 1; D1 agonist: 1; DRD3 antagonist: 21; D1 antagonist: 6

What do the screens show for `CC(=O)Nc1cc(C(F)(F)F)ccc1Oc1cccc(Br)c1`?
DRD3 agonist: 2; D1 PAM: -12; D1 agonist: 30*; DRD3 antagonist: 30; D1 antagonist: -5

Results for O=C(CCCN1CC=C(n2c(=O)[nH]c3ccccc32)CC1)c1ccc(F)cc1 ?
DRD3 agonist: -11; D1 PAM: -3; D1 agonist: 7; DRD3 antagonist: -19; D1 antagonist: -71*

How did CCOc1ccc(NC(=O)CCS(=O)(=O)c2cc3c4c(c2)CCN4C(=O)CC3)cc1 do in these assays?
DRD3 agonist: 5; D1 PAM: -2; D1 agonist: 1; D1 antagonist: 11

What do the screens show for `COc1cc2c(cc1OC)CN(CCOc1ccc(Br)cc1)CC2`?
DRD3 agonist: -2; D1 PAM: -8; D1 agonist: 4; DRD3 antagonist: -100*; D1 antagonist: -9

Results for COc1cccc(NC(=O)CN(c2ccc([N+](=O)[O-])cc2)S(=O)(=O)c2ccccc2)c1 ?
DRD3 agonist: 3; D1 PAM: -6; D1 agonist: 6; DRD3 antagonist: -5; D1 antagonist: 4

What do the screens show for `Cn1cc(CC(=O)NC2CCCCC2)c2ccccc21`?
DRD3 agonist: 2; D1 PAM: -8; D1 agonist: 2; DRD3 antagonist: 3; D1 antagonist: -26

Results for Cc1[nH]n2c(=O)cc(-c3ccccc3Cl)nc2c1-c1ccccc1 ?
DRD3 agonist: -6; D1 PAM: -1; D1 agonist: -1; D1 antagonist: 16

How did Cc1cc(Br)ccc1NC(=O)CN1C(=O)C2C3CC(c4ccccc4)C(C3)C2C1=O (configuration not stated) do in these assays?
DRD3 agonist: 4; D1 PAM: -8; D1 agonist: 1; DRD3 antagonist: 59; D1 antagonist: -39*

How did CN(Cc1ccc(F)cc1)S(=O)(=O)c1nnc(NC(=O)c2ccccc2)s1 do in these assays?
DRD3 agonist: -5; D1 PAM: -1; D1 agonist: 18; DRD3 antagonist: 0; D1 antagonist: -21

Results for CCCCNC(=O)c1sc(=S)n2c1[nH]c(=O)c1ccccc12 ?
DRD3 agonist: 0; D1 PAM: -8; D1 agonist: 30*; DRD3 antagonist: -50*; D1 antagonist: -16

How did C=C(C)c1cccc(C(C)(C)NC(=O)Nc2ccc(C)cn2)c1 do in these assays?
DRD3 agonist: -7; D1 PAM: -3; D1 agonist: 30*; DRD3 antagonist: 1; D1 antagonist: 14

How did CCn1cc(C(=O)NCCc2ccccc2)c(=O)c2cc(F)c(N3CCN(C)CC3)cc21 do in these assays?
DRD3 agonist: -1; D1 PAM: -3; D1 agonist: 3; DRD3 antagonist: -19; D1 antagonist: 0

Results for COc1cccc(-c2sc3ccc(OC)cc3c2-c2ccc(OCCN(C)C)cc2)c1 ?
DRD3 agonist: -17; DRD3 antagonist: -79*

What do the screens show for `CCOC(=O)c1cc(C)n(CC2CCC(C(=O)Nc3ccc(C(C)=O)cc3)CC2)c1C` (configuration not stated)?
DRD3 agonist: -1; D1 PAM: -2; D1 agonist: 6; D1 antagonist: -25

High-throughput results (PubChem)
